Only some compounds are listed: those with a hit (about 7.9% of all), similar ones and a draw of the others.
LASV entry inh = blocks Lassa virus binding to or entry into cells; Lassa virus pseudotype entry inhibition, cell reporter; Potency, µM (top dose mostly 37.9 µM), without a hit: top-dose activity change, negative = inhibition, most hits filed as inhibitors; 1.2% of 300,000 active; AID 540256; calls by dose curve; tested in HEK293 cells; further: potency means the concentration at half of the fitted maximal effect; nearly all actives have a fitted effect of over 50% in size
FMDV inh = foot and mouth disease virus antiviral activity; 1.2% of 410,000 active; FMDV antiviral cell-based qHTS; Potency, µM (series often up to 57.9 µM), inactives show top-dose activity change, negative = inhibition, usual class: inhibitors; calls by dose curve; tested in HEK293T cells; further: read-out not given here; potency means the concentration at half of the fitted maximal effect; nearly all actives have a fitted effect of over 45% in size
HCMV antiviral = inhibitors of human cytomegalovirus | HFF cells, HCMV-luciferase reporter, 72 h; active compounds read low | activity change, negative = inhibition, % at 57.5 µM | 4.5% of 410,000 active; in the data active means activity change below about -60%; inconclusive means no clear call, values can overlap the other calls; inactive means above about -39%
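HFF cells seeded 16 h at 37C, treated with compounds, infected with luciferase-reporter HCMV at MOI 1 PFU/cell; luciferase read at 72 h post infection, normalized to buffer-only and Salinomycin controls.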
MARV entry inh = inhibitors of Marburg virus binding or cell entry | Marburg virus pseudotyped entry inhibition, cell reporter | Potency, µM (titrated, usually from 37.8 µM), without a hit: at the top dose activity change, negative = inhibition, actives largely listed as inhibitors | 1.8% of 300,000 active; calls by dose curve; tested in HEK293 cells; further: potency means the concentration at half of the fitted maximal effect
HCV inh = blocks hepatitis C virus. Huh7.5.1 HCVcc-Cre infection, luciferase reporter, 44 h. AID 651820. Potency, µM (top dose mostly 41.8 µM), for inactives: at the top dose activity change, negative = inhibition, actives largely listed as inhibitors. 3.4% of 340,000 active; active means well fitted inhibition curve with a large enough effect; inconclusive means small, poorly fitted or top-dose-only effect, or another doubt; inactive means no such curve, though single readings can be large or run the other way; further: potency means the concentration at half of the fitted maximal effect
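Cells (1,000/well) were plated 4 h before compound, then infected with HCVcc-Cre virus (~0.5 moi). After 44 h further culture, infection was read as luciferase luminescence following a 15 min substrate incubation at room temperature.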
Starred values were filed as active, the others as inactive; ? = inconclusive; nt = no result shown; [ ] = remark or other dose. On the % scale 0 is the no-effect control and ±100 the full control effect.

SMILES | LASV entry inh | FMDV inh | HCMV antiviral | MARV entry inh | HCV inh
O=C(c1ccccc1)N1N=C(c2ccccc2)CC1c1ccccc1O (configuration not stated) | ? | -18% | -62* | -29%[46.1 µM] | -12%
CC(C)Oc1nc(-c2ccccc2O)nc2ccccc12 | 8% | 36% | -17 | 7% | 13µM*
Cc1ccc(N2CCN(C(=O)C3CCC(=O)N(Cc4ccc(Cl)cc4)C3)CC2)c(C)c1 (configuration not stated) | ? | ? | ? | -16% | 11µM*
COc1cccc2sc(N(C)c3ccccc3)nc12 | ? | -3% | 38 | ? | 25µM*
COc1ccc(-c2csc3ncnc(Nc4ccc(O)cc4)c23)cc1 | nt | -27% | ? | nt | ?
COc1cc(OC)c(OC)cc1CN1CCCC(c2[nH]ncc2-c2cccc(C(F)(F)F)c2)C1 (configuration not stated) | nt | -7% | nt | nt | nt
Cc1cc(NC(=O)CCC(=O)N(c2ccccc2)C2(C(=O)NC3CCCCC3)CCCC2)no1 | ? | -25% | -77* | ? | ?
O=C(N/N=C/c1cc(Br)c(O)c(Br)c1O)c1cccnc1 | nt | -3% | 5 | nt | ?
O=C(Nc1ccc(NC(=O)c2ccco2)cc1)c1ccc2c(c1)OCCO2 | -26% | 30% | -73* | -10%[46.1 µM] | ?
O=C(NC1CC1)[C@@H]1CSC2c3ccccc3C(=O)N21 (some centres not stated) | nt | -20% | -12 | nt | 20%
O=[N+]([O-])c1cccc(NC(=S)N2CCc3ccccc32)c1 | nt | -15% | -12 | nt | ?
CN(c1ccccc1)S(=O)(=O)c1cccc(NC(=O)CN2CCCc3ccccc32)c1 | ? | -8% | 0 | 8.9µM* | ?
Cn1c2ccccc2c(=O)c2cc(C#CC3(O)CCCCC3)ccc21 | nt | 25µM* | -2 | nt | 14%
CN(C)C1(CNC(=O)c2ccc(NS(=O)(=O)c3ccc(Cl)c(Cl)c3)cc2)CCCCC1 | nt | 15% | -8 | nt | ?
Cc1ccc(NC(=S)NCc2ccc3c(c2)OCO3)cc1C | 6% | 44% | 11 | -1% | 8%
COc1ccc(C(=O)N(C)c2ccccc2C(=O)NCCc2ccccc2)cc1 | 4µM* | 14% | -97* | ? | ?
COc1ccc(Cl)cc1NS(=O)(=O)c1cccc(C(=O)NC2CCN(Cc3ccccc3)CC2)c1 | nt | ? | -13 | nt | ?
CCOC(=O)N1CCC(NC(=O)C2CCCN(Cc3nc(-c4ccc(CC)cc4)oc3C)C2)CC1 (configuration not stated) | ? | ? | -87* | ? | 2.5µM*
COc1ccc(NS(=O)(=O)c2cccc(C(=O)N3CCC3)c2)cc1 | -13% | 16% | -15 | -6% | ?
CC(C)(C)c1ccc(C(=O)N2CCC2(C)C(=O)Nc2cccc3ncccc23)cc1 (configuration not stated) | nt | ? | -19 | nt | nt
Cc1cccc(-c2nc(CN3CCCC(C(=O)NC4CCCCCC4)C3)c(C)o2)c1 (configuration not stated) | ? | ? | 27 | ? | ?
Cc1ccc(-c2noc(-c3cccnc3N(C)Cc3ccc(Cl)cc3)n2)cc1 | -3%[46.1 µM] | 1% | 32 | -22%[46.1 µM] | nt
COc1ccc(-n2ncc3c(NCC(C)C)ncnc32)cc1 | ? | -30% | 120 | ? | 14µM*
O=C1NC(Cc2ccccc2)c2nc3cc(Cl)ccc3c(=O)n2-c2ncccc21 (configuration not stated) | nt | ? | -67* | nt | nt
Cc1cc(O)ccc1C1(c2ccc(O)cc2C)OC(=O)c2ccccc21 | 5% | -11% | -96* | ? | 2%
SMILES | LASV entry inh | FMDV inh | HCMV antiviral | MARV entry inh | HCV inh
Cc1ccc(CNC(=O)CCSCc2cccc(F)c2)cc1 | nt | -7% | -62* | nt | -6%
C/C(Cn1cnc([N+](=O)[O-])n1)=N\NC(=O)c1cccc(F)c1 | 26% | 39% | 19 | -10% | 11µM*
O=C1C=C(N2CCN(C(=O)c3ccccc3)CC2)C2(CCCCC2)O1 | 2% | -17% | -77* | 7% | 0%
CN1CC=C(c2c[nH]c3ccccc23)CC1 | nt | 2% | 9 | nt | 6.3µM*
C[C@H](NC(=O)OC(C)(C)C)c1nnc(SCc2c(F)cccc2Cl)o1 | -34%[46.1 µM] | -30% | -78* | 1%[46.1 µM] | nt
CCn1nc(C)c(CN2Cc3ccccc3OC(c3ccccc3OC)C2)c1C (configuration not stated) | nt | 0% | nt | nt | nt
O=C1CS(=O)(=O)C2(C(=O)N(Cc3ccc(F)cc3)c3ccccc32)N1c1cccc(C(F)(F)F)c1 (configuration not stated) | 4%[46.1 µM] | -1% | -77* | nt | nt
O=C(C1CCOCC1)N1CC(=O)N2[C@H](CO)[C@H](c3ccc(-c4ccccc4F)cc3)[C@@H]2C1 | nt | nt | 9 | nt | nt
